What all share (assay): glycan array binding signal (z-score within array); higher = stronger binding
Holding throughout (conditions): glycan notation: IUPAC condensed, linker removed

Test [1] deals with Fuc(a1-2)Gal(b1-3)GalNAc(a1-3)[Fuc(a1-2)]Gal(b1-4)Glc. An outline of the steps: (§1)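 The binding signal is a Z-score computed within each array. Data were drawn from 3228 arrays in the Consortium for Functional Glycomics database, restricted to those with a known protein sequence. Scores were averaged over arrays of the same protein sequence at different concentrations or buffers, and over linkers, and negative values can be taken as non-binding.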

The target of test [2] is Fuc(a1-2)Gal(b1-3)GalNAc(a1-3)[Fuc(a1-2)]Gal(b1-4)GlcNAc. An outline of the steps: as §1
The target of test [3] is Fuc(a1-2)Gal(b1-4)[Fuc(a1-3)]GlcNAc(b1-2)Man(a1-3)[Fuc(a1-2)Gal(b1-4)[Fuc(a1-3)]GlcNAc(b1-2)Man(a1-6)]Man(b1-4)GlcNAc(b1-4)GlcNAc. An outline of the steps: as §1
In test [4] the target is Fuc(a1-2)Gal6S(b1-4)GlcNAc. In a few lines:
as §1

A further test has as its target Fuc(a1-2)[Gal(a1-3)]Gal. In a few lines:
as §1

The target in test [5] is Fuc(a1-2)[GalNAc(a1-3)]Gal(b1-3)GalNAc(a1-3)[Fuc(a1-2)]Gal(b1-4)GlcNAc. In a few lines: as §1
The target in test [6] is Fuc(a1-2)[GalNAc(a1-3)]Gal(b1-3)GlcNAc. An outline of the steps: as §1
In test [7] the target is Fuc(a1-2)[GalNAc(a1-3)]Gal(b1-4)GlcNAc(b1-2)Man(a1-3)[Fuc(a1-2)[GalNAc(a1-3)]Gal(b1-4)GlcNAc(b1-2)Man(a1-6)]Man(b1-4)GlcNAc(b1-4)GlcNAc. In a few lines:
as §1

In test [8] the target is Fuc(a1-2)[GalNAc(a1-3)]Gal(b1-4)GlcNAc(b1-3)Gal(b1-4)GlcNAc. An outline of the steps:
as §1

Test [9] deals with Fuc(a1-2)[GalNAc(a1-3)]Gal(b1-4)GlcNAc(b1-3)Gal(b1-4)GlcNAc(b1-3)Gal(b1-4)GlcNAc. In a few lines:
as §1

Test [10] addresses Fuc(a1-2)[GalNAc(a1-4)]Gal(b1-4)GlcNAc. An outline of the steps: as §1
Another test deals with Gal(a1-2)Gal. In a few lines:
as §1

For test [11], the target named is Gal(a1-3)Gal(b1-4)GlcNAc(b1-3)GalNAc. In a few lines: as §1
The target of test [12] is Gal(b1-3)GalNAc(a1-3)[Fuc(a1-2)]Gal(b1-4)Glc. In a few lines: as §1
Test [13] deals with Gal(b1-3)GalNAc(b1-4)[Neu5Ac(a2-3)]Gal(b1-4)Glc. In a few lines:
as §1

Test [14] addresses Gal(b1-3)GlcNAc(a1-6)Gal(b1-4)GlcNAc. In a few lines: as §1
Test [15] addresses Gal(b1-3)GlcNAc(b1-3)Gal(b1-3)GlcNAc. In a few lines: as §1
Test [16] concerns the target Gal(b1-3)GlcNAc(b1-3)Gal(b1-4)GlcNAc. An outline of the steps:
as §1

Test [17] addresses Gal(b1-4)GlcNAc(b1-2)Man(a1-6)[GlcNAc(b1-2)Man(a1-3)]Man(b1-4)GlcNAc(b1-4)GlcNAc. In a few lines: as §1
The target in test [18] is Gal3S(b1-4)[Fuc(a1-3)]Glc6S. An outline of the steps:
as §1

The target in another test is GalNAc(a1-3)GalNAc. In a few lines: as §1
Test [19] concerns the target GalNAc(a1-3)GalNAc(a1-3)Gal(a1-4)Gal(b1-4)GlcNAc. An outline of the steps:
as §1

The target of the next test is Glc(a1-4)Glc. An outline of the steps: as §1
The target in test [20] is GlcNAc(b1-2)Gal(b1-3)GalNAc. An outline of the steps: as §1
For test [21], the target named is GlcNAc(b1-2)Man(a1-3)[GlcNAc(b1-2)Man(a1-6)]Man(b1-4)GlcNAc(b1-4)GlcNAc. In a few lines: as §1
Test [22] concerns the target GlcNAc(b1-3)Gal(b1-4)GlcNAc. In a few lines: as §1
Test [23] addresses GlcNAc(b1-4)Gal(b1-4)GlcNAc. In a few lines: as §1
Another test addresses Kdn(a2-3)Gal(b1-3)GalNAc. An outline of the steps: as §1
The next test has as its target Kdn(a2-3)Gal(b1-4)GlcNAc. An outline of the steps: as §1
The target in test [24] is Man(a1-2)Man(a1-6)[Man(a1-3)]Man(a1-6)[Man(a1-2)Man(a1-2)Man(a1-3)]Man(b1-4)GlcNAc(b1-4)GlcNAc. An outline of the steps:
as §1

Test [25] addresses Neu5Ac(a2-3)Gal(b1-4)[Fuc(a1-3)]GlcNAc(b1-3)GalNAc. An outline of the steps:
as §1

The next test deals with Neu5Ac(a2-3)GalNAc. An outline of the steps:
as §1

The next test concerns the target Neu5Ac(a2-6)Gal. An outline of the steps: as §1
For test [26], the target named is Neu5Ac(a2-8)Neu5Ac(a2-8)Neu5Ac(a2-8)Neu5Ac(a2-3)[GalNAc(b1-4)]Gal(b1-4)Glc. An outline of the steps: as §1
In test [27] the target is Man(a1-3)[Man(a1-6)]Man(b1-4)GlcNAc(b1-4)[Fuc(a1-6)]GlcNAc. An outline of the steps: as §1
The target in test [28] is Neu5Ac(a2-3)Gal(b1-3)GalNAc(b1-3)Gal(a1-4)Gal(b1-4)Glc. An outline of the steps:
as §1

Test [29] addresses Neu5Ac(a2-3)Gal(b1-3)GlcNAc(b1-2)Man(a1-3)[Neu5Ac(a2-3)Gal(b1-3)GlcNAc(b1-2)Man(a1-6)]Man(b1-4)GlcNAc(b1-4)GlcNAc. An outline of the steps: as §1
In test [30] the target is Neu5Ac(a2-3)Gal(b1-4)GlcNAc(b1-2)[Neu5Ac(a2-3)Gal(b1-4)GlcNAc(b1-4)]Man(a1-3)[GlcNAc(b1-4)][Neu5Ac(a2-3)Gal(b1-4)GlcNAc(b1-4)Man(a1-6)]Man(b1-4)GlcNAc(b1-4)GlcNAc. An outline of the steps: as §1
Test [31] deals with Neu5Ac(a2-3)Gal(b1-4)GlcNAc(b1-3)Gal(b1-4)GlcNAc(b1-3)Gal(b1-4)GlcNAc. An outline of the steps:
as §1

In test [32] the target is Neu5Ac(a2-3)Gal(b1-4)GlcNAc(b1-6)[Gal(b1-3)]GalNAc. An outline of the steps: as §1
In test [33] the target is Neu5Ac(a2-6)Gal(b1-4)GlcNAc(b1-2)Man(a1-6)[Man(a1-3)]Man(b1-4)GlcNAc(b1-4)GlcNAc. An outline of the steps:
as §1

For test [34], the target named is Neu5Ac(a2-6)Gal(b1-4)GlcNAc(b1-3)Gal(b1-4)[Fuc(a1-3)]GlcNAc(b1-3)Gal(b1-4)[Fuc(a1-3)]GlcNAc. In a few lines: as §1
Test [35] addresses Neu5Ac(a2-8)Neu5Ac(a2-3)[Gal(b1-3)GalNAc(b1-4)]Gal(b1-4)Glc. In a few lines:
as §1

For test [36], the target named is Neu5Ac(a2-8)Neu5Ac(a2-3)[GalNAc(b1-4)]Gal(b1-4)Glc. An outline of the steps: as §1
Test [37] addresses Neu5Ac(a2-8)Neu5Ac(a2-8)Neu5Ac. In a few lines: as §1

Many of the other results were omitted from the sample, so the strongest signals are more common in it than they were.

B1: Flo10 (Saccharomyces cerevisiae), P36170 (protein)
chain: MPVAARYIFLTGLFLLSVANVALGTTEACLPAGEKKNGMTINFYQYSLKDSSTYSNPSYMAYGYADAEKLGSVSGQTKLSIDYSIPCNGASDTCACSDDDATEYSASQVVPVKRGVKLCSDNTTLSSKTEKRENDDCDQGAAYWSSDLFGFYTTPTNVTVEMTGYFLPPKTGTYTFGFATVDDSAILSVGGNVAFECCKQEQPPITSTDFTINGIKPWNADAPTDIKGSTYMYAGYYYPIKIVYSNAVSWGTLPVSVVLPDGTEVNDDFEGYVFSFDDNATQAHCSVPNPAEHARTCVSSATSSWSSSEVCTECTETESTSYVTPYVTSSSWSSSEVCTECTETESTSTSTPYVTSSSSSSSEVCTECTETESTSYVTPYVSSSTAAANYTSSFSSSSEVCTECTETESTSTSTPYVTSSSWSSSEVCTECTETESTSYVTPYVSSSTAAANYTSSFSSSSEVCTECTETESTSTSTPYVTSSSSSSSEVCTECTETESTSYVTPYVSSSTAAANYTSSFSSSSEVCTECTETESTSTSTPYVTSSSWSSSEVCTECTETESTSYVTPYVSSSTAAANYTSSFSSSSEVCTECTETESTSTSTPYATSSTGTATSFTASTSNTMTSLVQTDTTVSFSLSSTVSEHTNAPTSSVESNASTFISSNKGSVKSYVTSSIHSITPMYPSNQTVTSSSVVSTPITSESSESSASVTILPSTITSEFKPSTMKTKVVSISSSPTNLITSYDTTSKDSTVGSSTSSVSLISSISLPSSYSASSEQIFHSSIVSSNGQALTSFSSTKVSSSESSESHRTSPTTSSESGIKSSGVEIESTSTSSFSFHETSTASTSVQISSQFVTPSSPISTVAPRSTGLNSQTESTNSSKETMSSENSASVMPSSSATSPKTGKVTSDETSSGFSRDRTTVYRMTSETPSTNEQTTLITVSSCESNSCSNTVSSAVVSTATTTINGITTEYTTWCPLSATELTTVSKLESEEKTTLITVTSCESGVCSETASPAIVSTATATVNDVVTVYSTWSPQATNKLAVSSDIENSASKASFVSEAAETKSISRNNNFVPTSGTTSIETHTTTTSNASENSDNVSASEAVSSKSVTNPVLISVSQQPRGTPASSMIGSSTASLEMSSYLGIANHLLTNSGISIFIASLLLAIV
As for B1, the “glycan array binding signal (z-score)” value was -0.704 in [1]; 0.044 in [2]; -0.165 in [3]; 0.331 in [4]; -0.579 with Fuc(a1-2)[Gal(a1-3)]Gal; 1.12 in test [5]. Moreover, the “glycan array binding signal (z-score)” value in test [6] was -0.144; in [7] it was 3.27; in [8], 4.78; in [9] it was 5.34; in [10] it was -0.76; with Gal(a1-2)Gal, 3.67. In addition, the “glycan array binding signal (z-score)” value was -0.351 in test [11]; 3.64 in test [12]; 0.092 in [13]; 0.52 in test [14]; 3.58 in [15]; 0.23 in [16]. The “glycan array binding signal (z-score)” value in test [17] was 0.034; in test [18], -0.042; with GalNAc(a1-3)GalNAc, 0.641; in test [19], 1.74; with Glc(a1-4)Glc it was -0.77; in test [20] it was -0.768. In addition, the “glycan array binding signal (z-score)” value in [21] is -0.394; in test [22], -0.536; in test [23], -0.716; with Kdn(a2-3)Gal(b1-3)GalNAc, 0.113; in the test with Kdn(a2-3)Gal(b1-4)GlcNAc it was -0.202; in test [24], -0.712. Also, the “glycan array binding signal (z-score)” value in test [25] was -0.323; with Neu5Ac(a2-3)GalNAc, -0.639; with Neu5Ac(a2-6)Gal, 5.85; in test [26] it was 0.14.

B2: Gal 8 (Homo sapiens) (protein)
chain: MLSLNNLQNIIYNPVIPYVGTIPDQLDPGTLIVICGHVPSDADRFQVDLQNGSSVKPRADVAFHFNPRFKRAGCIVCNTLINEKWGREEITYDTPFKREKSFEIVIMVLKDKFQVAVNGKHTLLYGHRIGPEKIDTLGIYGKVNIHSIGFSFSSDLQSTQASSLELTEISRENVPKSGTPQLQTVSPSWDLQGHGSETFCSVLWTRVFLEIAFCRPIGLTVASFQSLPFAARLNTPMGPGRTVVVKGEVNANAKSFNVDLLAGKSKDIALHLNPRLNIKAFVRNSFLQESWGEEERNITSFPFSPGMYFEMIIYCDVREFKVAVNGVHSLEYKHRFKELSSIDTLEINGDIHLLEVRSW
B2: the “glycan array binding signal (z-score)” value in [27] was -0.357; in [28], 0.798; in test [29], -0.328; in test [30] it was -0.314; in test [31], 2.12; in test [32], -0.143. For the same molecule, the “glycan array binding signal (z-score)” value in test [33] is -0.357; in test [34], -0.378; in test [35], -0.355; in test [36], -0.398; in test [37], -0.396.

For the origin of these results see the supplement of paper PMC8728848.
